Results as given in PubChem BioAssay (NCATS).
Results filed as inconclusive are left out. A call without a number means that no potency is given here. Activity calls are given as the source filed them. The call rests on the fitted dose curve; in most records, active means well fitted cell-killing curve with a large enough effect; inconclusive means small, poorly fitted or top-dose-only effect; inactive means no such curve, though single readings can be large or run the other way.

Test: qHTS of pediatric cancer cell lines to identify multiple opportunities for drug repurposing: Primary screen for NB1643 cells (AID 1347099); further: nearly all actives have a fitted effect of over 50% in size
Conditions: NB1643 neuroblastoma viability, CellTiter-Glo luminescence, 48 h; series mostly up to 46 µM
From the text: Drug repurposing or repositioning has been offered as a strategy for drug development in oncology programs. This approach has special potential for childhood cancers and other rare or orphan diseases, where the expected return on new drug development has been a disincentive to pharmaceuticals. […] In this project we exploit the poly-pharmacology of drugs to discover new indications via phenotypic screening of a panel of 19 well-characterized cell lines derived from solid tumors seen in children and adolescents. The goal is to identify approved drugs with previously unrecognized anticancer properties that has the potential to reveal new mechanisms and biological processes involved in carcinogenesis or drug resistance. We employed a titration-based paradigm (quantitative high-throughput screening or qHTS), where all compounds were tested at multiple concentrations for their effect on cell viability. Concentration-response curves (CRCs) were derived directly from the primary screen, and both potency and efficacy values were used to identify compounds with robust bioactivity profiles. We screened the NIH Chemical Genomics Center (NCGC) Pharmaceutical Collection (NPC) and Mechanism Interrogation Plate (MIPE) small molecule collections of approved and investigational compounds against these cell lines; and measured metabolically active cells after 48 hours of compound treatment as a proxy for cell viability. […] Assay Submitter: Nathalia J. Martinez, National Center for Advancing Translational Sciences, National Institutes of Health, Rockville, MD, USA; email: natalia.martinez@nih.gov Shen, M et al. Quantitative high-throughput phenotypic screening of pediatric cancer cell lines identifies multiple opportunities for drug repurposing. Oncotarget 2017 Dec 19;9(4):4758-4772. PMID 29435139.
The cells were obtained from University of North Carolina (UNC), Pediatric Preclinical Testing Program (PPT), and Coriell Institute (CI). qHTS cell viability assay: Cells were assayed in growth media at a density of 500-1,000 cells/well. Five microliters of cells were dispensed into 1,536-well, white, solid-bottom, TC-treated plates (Greiner Bio One) using a multidrop dispenser and incubated at 37 degrees C, 5% CO2, under a humidified atmosphere for 5 hours. Twenty-three nanoliters of compounds and controls (neutral control DMSO or positive control bortezomib at final concentration of 2.3 µM) were subsequently transferred by Kalypsys pintool. For primary screens, the MIPE collection was tested at 11-point dilutions (final concentrations range from 0.78 nM to 46 µM) and the NPC collection at 8-point dilutions (final concentrations range from 0.59 nM to 46 µM). Compounds tested in follow-up screens were assayed at 11-point dilutions. Cells were incubated for 48 hours, followed by addition of 3 µL of CellTiter-Glo (Promega). After a 15 min incubation at room temperature, samples were analyzed for luminescence intensity using a ViewLux High-throughput CCD imager equipped with clear filters.
Potency means the concentration at half of the fitted maximal effect.

| Structure (SMILES) | Potency |
| --- | --- |
| CN1CC[C@]23c4c5ccc(O)c4O[C@H]2[C@@H](O)CC[C@H]3[C@H]1C5 | inactive |
| CCOP(=S)(OCC)Oc1ccc2c(C)c(Cl)c(=O)oc2c1 | inactive |
| c1ccc(N2CCNCC2)cc1 | inactive |
| Clc1cccc(SC2CCNCC2)n1 | inactive |
| COc1cc(OC)c(OC)cc1C=O | inactive |
| O=P1(N(CCCl)CCCl)NCCCO1 (stereo not given) | inactive |
| CC(Cc1ccccc1)N(C)Cc1ccco1 (stereo not given) | inactive |
| O=C(N/N=C/c1ccc([N+](=O)[O-])o1)c1cc([N+](=O)[O-])cc([N+](=O)[O-])c1O | inactive |
| CC(C)c1c(CN(C)C(C)Cc2ccccc2)n(C)n(-c2ccccc2)c1=O (stereo not given) | inactive |
| Cc1ncsc1CCCl | inactive |
| CNC(C)(C)Cc1ccccc1 | inactive |
| CC(C)(N)Cc1ccccc1Cl | inactive |
| O=c1c(C2CC(c3ccc(-c4ccc(Br)cc4)cc3)Cc3ccccc32)c(O)sc2ccccc12 (stereo not given) | 10.6 µM (active) |
| CC1(C)C(C=C(Cl)Cl)C1C(=O)OC(C#N)c1cccc(Oc2ccccc2)c1 (stereo not given) | inactive |
| Nc1ccccc1C(=O)O | inactive |
| CCc1cc2c(s1)-n1c(C)nnc1CN=C2c1ccccc1Cl | inactive |
| C#CC(O)(C=CCl)CC (stereo not given) | inactive |
| C[C@H]1[C@@H]2Cc3ccc(O)cc3[C@@]1(C)CCN2C | inactive |
| [N-]=[N+]=CC(=O)OC[C@H](N)C(=O)O | inactive |
| C[C@]12CC[C@@H]3c4ccc(OC(=O)N(CCCl)CCCl)cc4CC[C@H]3[C@@H]1CC[C@@H]2OP(=O)(O)O | inactive |

| Structure (SMILES) | Potency |
| --- | --- |
| CC(C)(C)NCC(O)c1cc(Cl)c(N)c(C(F)(F)F)c1 (stereo not given) | inactive |
| ClCCN1CCCC1 | inactive |
| CC(=O)OCC1=C(C(=O)O)N2C(=O)[C@@H](N)[C@H]2SC1 | inactive |
| CC(NC(C)(C)C)C(=O)c1cccc(Cl)c1 (stereo not given) | inactive |
| CN(C)CCc1c[nH]c2cccc(OP(=O)(O)O)c12 | inactive |
| CCC1(c2ccccc2)C(=O)N(COC)C(=O)N(COC)C1=O | inactive |
| COP(=S)(OC)Oc1ccc(S(=O)(=O)N(C)C)cc1 | inactive |
| COC1CC(=C(c2cccs2)c2cccs2)C[N+](C)(C)C1 (stereo not given) | inactive |
| CCCCC/C=C\C/C=C\C/C=C\C/C=C\CCCC(=O)NCC(=O)O | inactive |
| O=C(O)CCCc1ccc(N(CCCl)CCCl)cc1 | inactive |
| c1ccc(CN2CCNCC2)cc1 | inactive |
| CCCCCCCCCC(=O)O[C@H]1CC[C@H]2[C@@H]3CCC4=CC(=O)CC[C@@H]4[C@H]3CC[C@]12C | inactive |
| O=C(CCCN1CCC2(CC1)C(=O)NCN2c1ccccc1)c1ccc(F)cc1 | inactive |
| C[C@@H](N)[C@@H](O)c1ccccc1 | inactive |
| O=C1OC(c2ccc(O)c(S(=O)(=O)O)c2)(c2ccc(O)c(S(=O)(=O)O)c2)c2c(Br)c(Br)c(Br)c(Br)c21 | inactive |
| CCN(CC)C(=O)[C@@H]1C=C2c3cccc4[nH]cc(c34)C[C@H]2N(C)C1 | inactive |
| O=[N+]([O-])O[C@H]1CO[C@H]2[C@@H]1OC[C@H]2O[N+](=O)[O-] | inactive |
| CCC1(c2ccc(N)cc2)CCC(=O)NC1=O (stereo not given) | inactive |
| COc1cccc([C@@]2(O)CCCC[C@@H]2CN(C)C)c1 | inactive |
| Oc1ccc(Cl)cc1 | inactive |
